Drawing on article PMC7862700, “An all-to-all approach to the identification of sequence-specific readers for epigenetic DNA modifications on cytosine”, this text covers binding signal for one sequence.

Test in all cases: DAPPL (digital affinity profiling via proximity ligation, sequencing); 10 mM Tris-HCl pH 7.5, 50 mM NaCl, 1 mM DTT, 4% glycerol, room temperature, 30 min; GST-TFs on glutathione beads, 16-mer random dsDNA library, 0.1% formaldehyde crosslink after washing; high values mean tight binding
The target in one experiment is T1, FEV (Homo sapiens, UniProt Q99581 1-238).
T1 sequence: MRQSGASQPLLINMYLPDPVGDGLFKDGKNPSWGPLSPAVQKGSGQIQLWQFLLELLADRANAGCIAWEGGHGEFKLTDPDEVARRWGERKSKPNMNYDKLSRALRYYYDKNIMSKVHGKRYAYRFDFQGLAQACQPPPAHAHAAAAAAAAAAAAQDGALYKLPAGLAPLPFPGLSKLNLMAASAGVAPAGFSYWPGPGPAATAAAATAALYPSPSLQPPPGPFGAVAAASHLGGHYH
Particulars: protein: recombinant; tags: N-terminal GST; dsDNA, one strand shown. The method, boiled down: (§1)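 Human transcription factors fused to GST were expressed in yeast, captured on glutathione beads, given DNA barcodes and pooled with a GST-only negative control. Pools were incubated with 200 nmole of a 16-mer random double-stranded DNA library in Tris/NaCl/DTT/glycerol buffer at room temperature for 30 min. They were then washed, crosslinked with 0.1% formaldehyde, proximity-ligated (BsaI/T4 ligase, 1 h, 37 °C), PCR-amplified and sequenced on an Illumina NextSeq500. Binding signal is each 6-mer's read frequency for a factor divided by its frequency for the GST control.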

Another experiment concerns the target ETV5 (Homo sapiens, UniProt P41161 1-510). Particulars: protein: recombinant; tags: N-terminal GST; dsDNA, one strand shown. In short, it runs like this: as §1
The target in the next experiment is HSF1 (Homo sapiens, UniProt Q00613 1-529). To be noted: protein: recombinant; tags: N-terminal GST; chain copies: 3; dsDNA, one strand shown. The method, boiled down: as §1
Sequence of HSF1 (Q00613 whole entry): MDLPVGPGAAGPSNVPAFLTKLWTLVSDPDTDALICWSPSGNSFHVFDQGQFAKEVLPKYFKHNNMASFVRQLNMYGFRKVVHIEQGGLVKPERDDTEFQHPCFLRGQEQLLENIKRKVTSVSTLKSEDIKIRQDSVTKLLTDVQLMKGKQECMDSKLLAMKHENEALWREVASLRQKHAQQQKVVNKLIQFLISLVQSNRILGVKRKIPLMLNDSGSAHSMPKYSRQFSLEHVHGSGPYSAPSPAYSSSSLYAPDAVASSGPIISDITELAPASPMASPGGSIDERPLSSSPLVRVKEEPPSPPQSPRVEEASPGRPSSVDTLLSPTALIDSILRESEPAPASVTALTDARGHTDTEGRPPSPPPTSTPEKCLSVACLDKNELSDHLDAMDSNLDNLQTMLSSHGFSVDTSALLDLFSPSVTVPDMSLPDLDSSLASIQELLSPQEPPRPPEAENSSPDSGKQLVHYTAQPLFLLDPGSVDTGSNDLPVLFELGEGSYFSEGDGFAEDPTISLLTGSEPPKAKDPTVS
A further experiment concerns the target T2, SPIC (Homo sapiens, UniProt Q8N5J4 1-248).
T2 sequence: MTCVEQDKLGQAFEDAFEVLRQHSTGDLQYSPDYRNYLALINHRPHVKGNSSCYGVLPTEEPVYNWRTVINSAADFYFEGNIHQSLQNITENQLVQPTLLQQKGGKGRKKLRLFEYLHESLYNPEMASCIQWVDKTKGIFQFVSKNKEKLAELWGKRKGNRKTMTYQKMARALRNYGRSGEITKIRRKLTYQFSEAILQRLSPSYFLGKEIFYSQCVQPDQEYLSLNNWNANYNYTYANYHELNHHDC
Particulars: protein: recombinant; tags: N-terminal GST; dsDNA, one strand shown. In short, it runs like this:
as §1

The target in a further experiment is ELF4 (Homo sapiens, UniProt Q99607 1-663). To be noted: protein: recombinant; tags: N-terminal GST; dsDNA, one strand shown. In short, it runs like this:
as §1

The target of another experiment is T3, ELK4 (Homo sapiens, UniProt P28324-2 1-405).
T3 sequence: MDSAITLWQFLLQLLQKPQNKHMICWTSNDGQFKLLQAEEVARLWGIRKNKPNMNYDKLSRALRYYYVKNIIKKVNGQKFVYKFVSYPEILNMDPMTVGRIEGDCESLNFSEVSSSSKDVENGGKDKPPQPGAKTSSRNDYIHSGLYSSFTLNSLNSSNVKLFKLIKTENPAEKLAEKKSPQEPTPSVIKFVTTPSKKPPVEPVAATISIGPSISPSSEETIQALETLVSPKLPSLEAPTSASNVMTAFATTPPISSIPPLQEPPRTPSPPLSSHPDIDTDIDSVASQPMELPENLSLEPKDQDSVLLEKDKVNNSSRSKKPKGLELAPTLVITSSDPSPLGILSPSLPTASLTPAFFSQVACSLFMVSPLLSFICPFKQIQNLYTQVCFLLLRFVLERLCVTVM
Particulars: protein: recombinant; tags: N-terminal GST; dsDNA, one strand shown. The method, boiled down:
as §1

Another experiment addresses T4, ETV2 (Homo sapiens, UniProt O00321 1-342).
T4 sequence: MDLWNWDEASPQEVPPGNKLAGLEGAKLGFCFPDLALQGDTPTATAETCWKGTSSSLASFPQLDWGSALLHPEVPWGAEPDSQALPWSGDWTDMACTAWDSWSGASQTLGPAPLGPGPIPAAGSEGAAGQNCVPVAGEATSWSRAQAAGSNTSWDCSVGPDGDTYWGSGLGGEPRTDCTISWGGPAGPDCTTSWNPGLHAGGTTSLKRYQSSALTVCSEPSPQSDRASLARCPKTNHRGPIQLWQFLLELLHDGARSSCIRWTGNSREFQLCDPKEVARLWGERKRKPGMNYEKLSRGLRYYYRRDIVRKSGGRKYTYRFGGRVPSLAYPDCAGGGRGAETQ
Particulars: protein: recombinant; tags: N-terminal GST; dsDNA, one strand shown. The method, boiled down:
as §1

The target in a further experiment is T5, ELF3 (Homo sapiens, UniProt P78545 1-371).
T5 sequence: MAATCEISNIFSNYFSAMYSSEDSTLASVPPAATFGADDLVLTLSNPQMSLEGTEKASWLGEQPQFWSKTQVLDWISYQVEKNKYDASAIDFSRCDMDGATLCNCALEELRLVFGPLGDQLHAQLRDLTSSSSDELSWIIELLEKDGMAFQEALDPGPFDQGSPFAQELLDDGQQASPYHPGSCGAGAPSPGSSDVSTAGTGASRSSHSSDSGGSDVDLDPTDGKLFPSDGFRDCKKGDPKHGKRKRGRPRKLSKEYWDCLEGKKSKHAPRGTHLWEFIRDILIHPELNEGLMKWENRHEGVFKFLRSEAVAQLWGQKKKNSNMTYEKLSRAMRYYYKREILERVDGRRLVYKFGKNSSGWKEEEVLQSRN
To be noted: protein: recombinant; tags: N-terminal GST; dsDNA, one strand shown. The method, boiled down:
as §1

A further experiment concerns the target CRX (Homo sapiens, UniProt O43186 1-299). To be noted: protein: recombinant; tags: N-terminal GST; dsDNA, one strand shown. In short, it runs like this:
as §1

In a further experiment the target is ETV1 (Homo sapiens, UniProt P50549 1-477). To be noted: protein: recombinant; tags: N-terminal GST; dsDNA, one strand shown. The method, boiled down:
as §1

A further experiment deals with T6, ERF (Homo sapiens, UniProt P50548 1-548).
T6 sequence: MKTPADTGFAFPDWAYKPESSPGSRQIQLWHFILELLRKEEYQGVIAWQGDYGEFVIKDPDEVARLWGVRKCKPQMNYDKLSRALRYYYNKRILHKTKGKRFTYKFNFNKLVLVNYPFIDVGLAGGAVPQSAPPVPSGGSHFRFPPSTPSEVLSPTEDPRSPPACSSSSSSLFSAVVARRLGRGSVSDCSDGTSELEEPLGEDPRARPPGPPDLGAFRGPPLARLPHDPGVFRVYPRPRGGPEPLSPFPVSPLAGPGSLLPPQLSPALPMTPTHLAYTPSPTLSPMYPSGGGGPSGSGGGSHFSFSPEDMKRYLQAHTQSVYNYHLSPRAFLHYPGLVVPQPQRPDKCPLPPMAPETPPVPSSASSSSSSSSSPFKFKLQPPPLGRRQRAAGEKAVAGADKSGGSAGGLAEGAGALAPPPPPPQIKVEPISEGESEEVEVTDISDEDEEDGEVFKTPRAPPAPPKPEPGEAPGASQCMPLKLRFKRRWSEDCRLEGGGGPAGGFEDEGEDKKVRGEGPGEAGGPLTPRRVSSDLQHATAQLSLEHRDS
Particulars: protein: recombinant; tags: N-terminal GST; dsDNA, one strand shown. The method, boiled down: as §1

The target of a further experiment is T7, ETV3L (Homo sapiens, UniProt Q6ZN32 1-361).
T7 sequence: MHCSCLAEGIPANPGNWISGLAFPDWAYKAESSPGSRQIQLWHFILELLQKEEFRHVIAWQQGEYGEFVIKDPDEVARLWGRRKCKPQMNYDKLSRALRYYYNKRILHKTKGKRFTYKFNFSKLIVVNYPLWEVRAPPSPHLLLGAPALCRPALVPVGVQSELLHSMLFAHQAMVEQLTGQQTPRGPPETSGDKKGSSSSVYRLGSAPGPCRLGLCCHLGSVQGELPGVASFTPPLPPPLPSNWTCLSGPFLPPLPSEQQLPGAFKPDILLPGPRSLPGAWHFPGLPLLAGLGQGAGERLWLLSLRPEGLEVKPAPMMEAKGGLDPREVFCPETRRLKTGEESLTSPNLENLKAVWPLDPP
Particulars: protein: recombinant; tags: N-terminal GST; dsDNA, one strand shown. In short, it runs like this: as §1

Another experiment deals with T8, ETS2 (Homo sapiens, UniProt P15036 1-469).
T8 sequence: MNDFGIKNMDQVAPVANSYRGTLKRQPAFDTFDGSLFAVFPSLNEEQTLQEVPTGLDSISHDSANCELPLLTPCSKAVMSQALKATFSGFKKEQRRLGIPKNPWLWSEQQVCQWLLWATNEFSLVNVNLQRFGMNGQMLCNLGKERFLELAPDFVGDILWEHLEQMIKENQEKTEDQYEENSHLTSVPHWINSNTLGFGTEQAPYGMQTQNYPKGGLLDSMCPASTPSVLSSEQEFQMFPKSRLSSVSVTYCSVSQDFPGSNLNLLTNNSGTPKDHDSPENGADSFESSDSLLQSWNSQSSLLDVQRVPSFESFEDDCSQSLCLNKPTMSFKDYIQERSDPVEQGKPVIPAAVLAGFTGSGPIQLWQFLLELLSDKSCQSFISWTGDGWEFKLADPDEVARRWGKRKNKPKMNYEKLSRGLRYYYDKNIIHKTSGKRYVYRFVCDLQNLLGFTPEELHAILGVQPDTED
Particulars: protein: recombinant; tags: N-terminal GST; dsDNA, one strand shown. The method, boiled down:
as §1

In a further experiment the target is T9, SPDEF (Homo sapiens, UniProt O95238 1-335).
T9 sequence: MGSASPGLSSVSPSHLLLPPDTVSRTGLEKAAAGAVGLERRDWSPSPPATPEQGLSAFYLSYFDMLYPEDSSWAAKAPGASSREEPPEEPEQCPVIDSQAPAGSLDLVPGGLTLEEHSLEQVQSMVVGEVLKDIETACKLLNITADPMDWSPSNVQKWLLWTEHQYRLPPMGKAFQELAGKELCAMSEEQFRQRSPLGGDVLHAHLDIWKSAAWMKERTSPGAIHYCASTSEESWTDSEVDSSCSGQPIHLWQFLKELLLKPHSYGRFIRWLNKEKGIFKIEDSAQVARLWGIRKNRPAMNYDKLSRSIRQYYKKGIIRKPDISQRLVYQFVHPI
Particulars: protein: recombinant; tags: N-terminal GST; dsDNA, one strand shown. In short, it runs like this:
as §1

For another experiment, the target named is T10, ETV7 (Homo sapiens, UniProt Q9Y603 1-341).
T10 sequence: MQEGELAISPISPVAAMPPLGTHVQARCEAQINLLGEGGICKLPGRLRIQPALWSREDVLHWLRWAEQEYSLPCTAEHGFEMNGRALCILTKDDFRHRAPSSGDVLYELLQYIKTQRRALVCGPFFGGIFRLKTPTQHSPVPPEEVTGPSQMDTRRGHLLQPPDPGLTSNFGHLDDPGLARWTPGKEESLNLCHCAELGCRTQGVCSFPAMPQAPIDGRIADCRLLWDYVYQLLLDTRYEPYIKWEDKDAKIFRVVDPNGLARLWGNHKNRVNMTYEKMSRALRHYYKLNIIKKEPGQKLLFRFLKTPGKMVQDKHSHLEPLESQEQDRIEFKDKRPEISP
Particulars: protein: recombinant; tags: N-terminal GST; dsDNA, one strand shown. The method, boiled down: as §1

A further experiment concerns the target T11, ELF5 (Homo sapiens, UniProt Q9UKW6-2 1-255).
T11 sequence: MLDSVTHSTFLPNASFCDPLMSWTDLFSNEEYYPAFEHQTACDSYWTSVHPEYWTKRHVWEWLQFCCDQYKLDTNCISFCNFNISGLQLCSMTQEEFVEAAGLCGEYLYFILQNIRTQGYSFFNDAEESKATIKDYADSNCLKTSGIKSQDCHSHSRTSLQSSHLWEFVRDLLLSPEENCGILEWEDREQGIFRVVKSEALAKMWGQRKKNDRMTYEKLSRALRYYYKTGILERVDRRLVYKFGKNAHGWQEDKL
Particulars: protein: recombinant; tags: N-terminal GST; dsDNA, one strand shown. In short, it runs like this:
as §1

The next experiment addresses T12, ETV3 (Homo sapiens, UniProt P41162-2 1-143).
T12 sequence: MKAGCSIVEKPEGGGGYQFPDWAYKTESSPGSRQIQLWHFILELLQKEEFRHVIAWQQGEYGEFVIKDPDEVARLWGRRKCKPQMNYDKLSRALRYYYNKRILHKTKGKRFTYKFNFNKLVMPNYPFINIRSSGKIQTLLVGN
To be noted: protein: recombinant; tags: N-terminal GST; dsDNA, one strand shown. The method, boiled down: as §1

A further experiment deals with ETV6 (Homo sapiens, UniProt P41212 1-452). Particulars: protein: recombinant; tags: N-terminal GST; dsDNA, one strand shown. The method, boiled down:
as §1

Sequence of ETV1 (P50549 whole entry): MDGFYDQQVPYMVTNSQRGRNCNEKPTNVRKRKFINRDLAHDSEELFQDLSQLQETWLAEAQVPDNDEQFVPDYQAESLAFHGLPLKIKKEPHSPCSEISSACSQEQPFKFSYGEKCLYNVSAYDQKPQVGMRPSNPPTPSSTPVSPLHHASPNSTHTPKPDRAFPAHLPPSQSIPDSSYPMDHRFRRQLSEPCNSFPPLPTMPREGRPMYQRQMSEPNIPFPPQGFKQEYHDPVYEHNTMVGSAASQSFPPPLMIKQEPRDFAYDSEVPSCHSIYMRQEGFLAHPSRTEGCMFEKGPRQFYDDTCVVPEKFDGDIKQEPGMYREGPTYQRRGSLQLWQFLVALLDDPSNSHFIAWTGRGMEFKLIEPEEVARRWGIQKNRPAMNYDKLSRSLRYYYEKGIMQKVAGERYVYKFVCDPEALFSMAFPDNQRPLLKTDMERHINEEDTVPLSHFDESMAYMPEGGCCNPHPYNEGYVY
Sequence of ETV5 (P41161 whole entry): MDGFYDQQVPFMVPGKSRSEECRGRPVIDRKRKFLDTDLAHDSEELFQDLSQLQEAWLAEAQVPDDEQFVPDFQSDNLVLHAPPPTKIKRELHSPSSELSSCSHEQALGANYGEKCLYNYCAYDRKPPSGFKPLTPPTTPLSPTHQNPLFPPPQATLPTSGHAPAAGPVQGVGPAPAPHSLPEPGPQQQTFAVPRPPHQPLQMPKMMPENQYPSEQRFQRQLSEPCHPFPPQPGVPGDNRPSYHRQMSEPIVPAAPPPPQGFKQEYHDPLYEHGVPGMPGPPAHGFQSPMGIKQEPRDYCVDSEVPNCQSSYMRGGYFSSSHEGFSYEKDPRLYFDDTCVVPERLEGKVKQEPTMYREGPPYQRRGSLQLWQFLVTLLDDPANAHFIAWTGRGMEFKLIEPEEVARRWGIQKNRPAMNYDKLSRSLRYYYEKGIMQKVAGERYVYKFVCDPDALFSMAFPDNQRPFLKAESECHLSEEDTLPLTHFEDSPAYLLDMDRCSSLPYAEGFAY
Sequence of ELF4 (Q99607 whole entry): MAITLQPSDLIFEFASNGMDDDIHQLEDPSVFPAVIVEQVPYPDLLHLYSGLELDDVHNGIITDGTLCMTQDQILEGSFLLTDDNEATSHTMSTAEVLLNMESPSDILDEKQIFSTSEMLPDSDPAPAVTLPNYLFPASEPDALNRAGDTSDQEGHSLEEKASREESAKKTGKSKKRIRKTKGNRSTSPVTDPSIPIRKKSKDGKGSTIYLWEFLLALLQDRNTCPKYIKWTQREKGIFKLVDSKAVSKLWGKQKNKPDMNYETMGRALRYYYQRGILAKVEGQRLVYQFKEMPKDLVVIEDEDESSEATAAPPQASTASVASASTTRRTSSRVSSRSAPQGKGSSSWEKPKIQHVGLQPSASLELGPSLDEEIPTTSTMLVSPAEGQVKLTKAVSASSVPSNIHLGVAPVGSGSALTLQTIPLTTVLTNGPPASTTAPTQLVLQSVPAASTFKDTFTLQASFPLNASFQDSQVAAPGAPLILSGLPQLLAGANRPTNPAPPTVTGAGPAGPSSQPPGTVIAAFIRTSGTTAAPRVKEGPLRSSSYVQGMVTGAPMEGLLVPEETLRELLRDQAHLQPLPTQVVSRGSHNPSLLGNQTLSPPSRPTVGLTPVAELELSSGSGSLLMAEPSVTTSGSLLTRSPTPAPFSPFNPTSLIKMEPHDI
Sequence of ETV6 (P41212 whole entry): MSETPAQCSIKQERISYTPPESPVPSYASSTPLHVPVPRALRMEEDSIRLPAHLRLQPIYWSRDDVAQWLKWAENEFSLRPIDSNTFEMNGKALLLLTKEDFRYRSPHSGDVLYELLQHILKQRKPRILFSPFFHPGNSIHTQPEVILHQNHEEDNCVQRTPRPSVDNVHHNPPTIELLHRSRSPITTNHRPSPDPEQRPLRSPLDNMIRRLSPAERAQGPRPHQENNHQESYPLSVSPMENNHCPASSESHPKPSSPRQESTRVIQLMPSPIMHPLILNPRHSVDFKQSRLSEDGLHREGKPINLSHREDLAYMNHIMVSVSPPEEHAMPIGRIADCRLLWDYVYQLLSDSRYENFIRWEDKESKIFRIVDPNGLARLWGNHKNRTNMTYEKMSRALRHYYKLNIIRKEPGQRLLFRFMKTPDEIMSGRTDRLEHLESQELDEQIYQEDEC
Sequence of CRX (O43186 whole entry): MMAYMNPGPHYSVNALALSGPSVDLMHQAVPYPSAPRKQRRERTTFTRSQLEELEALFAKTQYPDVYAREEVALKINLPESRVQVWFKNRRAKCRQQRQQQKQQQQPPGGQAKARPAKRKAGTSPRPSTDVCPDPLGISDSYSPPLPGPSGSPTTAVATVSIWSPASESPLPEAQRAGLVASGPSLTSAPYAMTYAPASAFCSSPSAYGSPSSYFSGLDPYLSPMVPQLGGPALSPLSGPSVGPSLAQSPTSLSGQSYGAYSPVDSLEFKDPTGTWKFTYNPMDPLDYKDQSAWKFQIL

CTTCTG: the binding signal in the experiment with FEV was 1.23 fold enrichment (6-mer frequency, TF over GST control); with ETV5, 1.35 fold enrichment (6-mer frequency, TF over GST control); with HSF1, 2.07 fold enrichment (6-mer frequency, TF over GST control); with SPIC it was 1.39 fold enrichment (6-mer frequency, TF over GST control); in the experiment with ELF4, 1.42 fold enrichment (6-mer frequency, TF over GST control); in the experiment with ELK4, 1.57 fold enrichment (6-mer frequency, TF over GST control). In addition, the binding signal with ETV2 was 1.32 fold enrichment (6-mer frequency, TF over GST control); in the experiment with ELF3, 1.29 fold enrichment (6-mer frequency, TF over GST control); in the experiment with CRX it was 1.49 fold enrichment (6-mer frequency, TF over GST control); with ETV1, 1.22 fold enrichment (6-mer frequency, TF over GST control); in the experiment with ERF, 1.28 fold enrichment (6-mer frequency, TF over GST control); with ETV3L, 1.47 fold enrichment (6-mer frequency, TF over GST control). For the same sequence, the binding signal was 1.34 fold enrichment (6-mer frequency, TF over GST control) with ETS2; 1.26 fold enrichment (6-mer frequency, TF over GST control) with SPDEF; 1.2 fold enrichment (6-mer frequency, TF over GST control) with ETV7; 1.39 fold enrichment (6-mer frequency, TF over GST control) with ELF5; 1.28 fold enrichment (6-mer frequency, TF over GST control) with ETV3; 1.38 fold enrichment (6-mer frequency, TF over GST control) with ETV6.
